Data: PubChem BioAssay
Measured potencies and affinities stand elsewhere. The source made the active and inactive calls.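 How the source made its calls, unless noted: active means earlier screen potentiator hit that boosts the TRPC4 ion channel at some dose, with a dose response; inactive means no potentiation, no dose response, or not a prior hit.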

target: Short transient receptor potential channel 4 (Mus musculus) (UniProt Q9QUQ5); test: calcium entry via TRPC4 opening agents – cell-based, HEK293 TRPC4/mu-opioid, Fluo-4 calcium, dose response (AID 434937;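 active means primary screen activator hit with a dose response curve and TRPC4 channel activation at any tested dose; inactive means no activation, no dose response, or not a primary hit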); conditions: HEK293 TRPC4 cells, Fluo-4 calcium fluorescence ratio; series mostly up to 20 µM
Sequence (Q9QUQ5 whole entry, looked up): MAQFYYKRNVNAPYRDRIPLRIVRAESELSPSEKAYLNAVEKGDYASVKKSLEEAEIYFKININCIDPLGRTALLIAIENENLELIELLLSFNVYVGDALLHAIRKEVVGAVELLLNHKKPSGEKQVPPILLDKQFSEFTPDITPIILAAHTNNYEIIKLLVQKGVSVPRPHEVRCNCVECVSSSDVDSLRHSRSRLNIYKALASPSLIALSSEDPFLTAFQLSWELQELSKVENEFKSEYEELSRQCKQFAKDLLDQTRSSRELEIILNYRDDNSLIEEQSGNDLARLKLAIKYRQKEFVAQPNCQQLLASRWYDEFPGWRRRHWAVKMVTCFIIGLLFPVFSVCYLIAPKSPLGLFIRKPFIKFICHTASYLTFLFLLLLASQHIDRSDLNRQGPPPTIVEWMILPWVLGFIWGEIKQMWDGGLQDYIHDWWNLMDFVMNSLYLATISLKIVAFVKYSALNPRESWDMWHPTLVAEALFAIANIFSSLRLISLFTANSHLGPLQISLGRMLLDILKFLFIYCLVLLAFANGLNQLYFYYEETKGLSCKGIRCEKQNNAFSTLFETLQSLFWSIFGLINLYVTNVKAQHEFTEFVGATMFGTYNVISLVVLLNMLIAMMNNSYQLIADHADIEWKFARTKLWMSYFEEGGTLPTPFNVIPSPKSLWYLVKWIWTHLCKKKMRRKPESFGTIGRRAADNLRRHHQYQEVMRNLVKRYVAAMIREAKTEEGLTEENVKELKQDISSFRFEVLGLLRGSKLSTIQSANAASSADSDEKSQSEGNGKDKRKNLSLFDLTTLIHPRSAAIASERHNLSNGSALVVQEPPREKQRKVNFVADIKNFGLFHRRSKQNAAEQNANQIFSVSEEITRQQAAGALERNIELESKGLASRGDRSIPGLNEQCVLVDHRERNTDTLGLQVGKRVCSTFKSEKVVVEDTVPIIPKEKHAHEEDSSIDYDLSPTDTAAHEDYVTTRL

outcome, inactive:
CCOC(=O)c1c(N)sc(C(O)(C(F)(F)F)C(F)(F)F)c1-c1ccccc1, CC1CCCN(CCCN2C(=O)C3C(C(=O)Nc4ccc(Cl)cc4)C4C=CC3(O4)C2C(=O)NC2CCCCC2)C1 (stereo unspecified), O=C(C[n+]1cccc(CNC(=O)c2ccc(OC(F)F)cc2)c1)Nc1ccc(SC(F)F)cc1, Cc1ncsc1CCOC(=O)c1cccc([N+](=O)[O-])c1, CC#CC[N+](C)(C)CCCCCCCCCCCC, Cc1cc(OCc2cc(C(=O)NCCN3CCCCC3CO)no2)cc(C)c1Cl (stereo unspecified), Cc1cc(N2CCC(C)CC2)nc2cccc(O)c12, Fc1ccccc1COc1ccc(Br)cc1CNCC1CCCO1 (stereo unspecified), Cn1cc(CNCC2CCCO2)c(-c2ccc(Oc3ccccc3)cc2)n1 (stereo unspecified), COc1cccc(C2=NN(C(=O)c3ccco3)C(c3ccco3)C2)c1 (stereo unspecified), O=C(COC(=O)Cn1cnc2ccccc2c1=O)Nc1ccccc1Sc1ccc(Cl)cc1, NC(=O)c1nsc(C(=O)N(Cc2ccccc2Cl)C(C(=O)NCC2CCCO2)c2ccc(O)cc2)c1N (stereo unspecified), O=C(NC1CCCCC1)N1CCN(C(c2ccccc2)c2ccccc2)CC1, Cc1ccc(NC(=S)N(CCCN(C)C)Cc2cc3cc4c(cc3[nH]c2=O)OCO4)c(C)c1, CCCC[n+]1c2ccccc2cc2ccccc21, CC(C)(C)CC(C)(C)NCC(O)COc1ccc2c(c1)CCC2 (stereo unspecified), CCOc1ccc(Cl)cc1/C=N/O, O=C(C[n+]1cc(-c2ccc(Cl)c(Cl)c2)n2c1CCC2)N1c2ccccc2Sc2ccccc21, CC1CCc2c(sc3ncnc(SCC(=O)Nc4ccc(C(=O)O)cc4)c23)C1 (stereo unspecified), NS(=O)(=O)c1ccc(Nc2nc(-c3ccc(O)cc3O)cs2)cc1, CCCn1c(NC(=O)c2ccc(Cl)c(S(=O)(=O)N3CCCC3)c2)nc2ccccc21

target: Short transient receptor potential channel 4 (Mus musculus) (UniProt Q9QUQ5); test: potentiation of DAMGO-evoked TRPC4 calcium signal – cell-based, HEK293 TRPC4/mu-opioid, Fluo-4 calcium, EC20 DAMGO, dose response (AID 434941); conditions: HEK293 TRPC4/mu-opioid cells, Fluo-4 calcium fluorescence; series mostly up to 20 µM;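 further: calcium entry triggered by an EC20 dose of DAMGO at the co-expressed mu-opioid receptor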

outcome, inactive:
COc1ccc(CN2CCN(Cc3ccccc3F)CC2)c(OC)c1, C/C(N)=C(/C#N)C(=O)COC(=O)CC12CC3CC(CC(C3)C1)C2, CCCCC[n+]1cccc2c3ccccc3ccc21, COc1ccc(OC)c(Nc2cc(-c3ccccc3)nc(N)n2)c1, CCC1CCCCN1Cc1nc2c(c(=O)n(C)c(=O)n2C)n1Cc1ccccc1 (stereo unspecified), CCOC(=O)C1CCN(C2CCN(C(=O)c3oc4c(C)c(C)ccc4c3C)CC2)CC1, O=[N+]([O-])c1cccc(-c2nnc(C3CC3)o2)c1, CCOc1c(Cl)cc(CNCC(O)c2ccccc2)cc1OC (stereo unspecified), O=C(c1cccc(C(=O)N2CCN(c3ccccc3)CC2)c1)N1CCN(c2ccccc2)CC1, Cc1ccn2c(-c3csc(NCc4ccco4)n3)c(C)nc2c1, COc1ccc(Nc2nc(N)c3ccccc3n2)c(OC)c1, CCc1c(C(=O)N2CCCN(C)CC2)csc1C, COc1ccc(C)cc1N(C(=O)c1snc(C(N)=O)c1N)C(C(=O)NC1CCCC1)c1ccc(F)cc1 (stereo unspecified), CC(C)(c1ccccc1)c1ccc(OCCCNCCO)cc1, Cc1ccc(-n2nc(-c3cccs3)cc2C(=O)NCC2CCCO2)c(C)c1 (stereo unspecified), CC(C)CCN1CCN(Cc2ccsc2)CC1CCO (stereo unspecified), CN(CC1CCCN(CCc2cccc(C(F)(F)F)c2)C1)C(=O)c1cc2ccccc2o1 (stereo unspecified), Oc1ccc(CN2CCc3ccccc3C2)c2cccnc12, COc1ccc(C2C(C(C)=O)=C(O)C(=O)N2c2ccc(Br)cc2)cc1 (stereo unspecified), CCOC(=O)c1c(N)sc(C(O)(C(F)(F)F)C(F)(F)F)c1-c1ccccc1, CC1CCCN(CCCN2C(=O)C3C(C(=O)Nc4ccc(Cl)cc4)C4C=CC3(O4)C2C(=O)NC2CCCCC2)C1 (stereo unspecified), O=C(C[n+]1cccc(CNC(=O)c2ccc(OC(F)F)cc2)c1)Nc1ccc(SC(F)F)cc1, Cc1ncsc1CCOC(=O)c1cccc([N+](=O)[O-])c1, CC#CC[N+](C)(C)CCCCCCCCCCCC, Cc1cc(OCc2cc(C(=O)NCCN3CCCCC3CO)no2)cc(C)c1Cl (stereo unspecified), Cc1cc(N2CCC(C)CC2)nc2cccc(O)c12, Fc1ccccc1COc1ccc(Br)cc1CNCC1CCCO1 (stereo unspecified), Cn1cc(CNCC2CCCO2)c(-c2ccc(Oc3ccccc3)cc2)n1 (stereo unspecified), COc1cccc(C2=NN(C(=O)c3ccco3)C(c3ccco3)C2)c1 (stereo unspecified), O=C(COC(=O)Cn1cnc2ccccc2c1=O)Nc1ccccc1Sc1ccc(Cl)cc1, NC(=O)c1nsc(C(=O)N(Cc2ccccc2Cl)C(C(=O)NCC2CCCO2)c2ccc(O)cc2)c1N (stereo unspecified), O=C(NC1CCCCC1)N1CCN(C(c2ccccc2)c2ccccc2)CC1, Cc1ccc(NC(=S)N(CCCN(C)C)Cc2cc3cc4c(cc3[nH]c2=O)OCO4)c(C)c1, CCCC[n+]1c2ccccc2cc2ccccc21, CC(C)(C)CC(C)(C)NCC(O)COc1ccc2c(c1)CCC2 (stereo unspecified), CCOc1ccc(Cl)cc1/C=N/O, O=C(C[n+]1cc(-c2ccc(Cl)c(Cl)c2)n2c1CCC2)N1c2ccccc2Sc2ccccc21, CC1CCc2c(sc3ncnc(SCC(=O)Nc4ccc(C(=O)O)cc4)c23)C1 (stereo unspecified), NS(=O)(=O)c1ccc(Nc2nc(-c3ccc(O)cc3O)cs2)cc1, CCCn1c(NC(=O)c2ccc(Cl)c(S(=O)(=O)N3CCCC3)c2)nc2ccccc21
